In PubChem BioAssay (NCI) one finds growth data, which are given here for 29 compounds.

Holding throughout (assay): NCI-60 one-dose screen, 48 h (100 = growth as untreated, 0 = no growth, -100 = all killed)
Settings in all cases: 10 µM unless noted

Assay [1] deals with SR leukemia.
Assay [2] concerns OVCAR-8 ovarian.
In assay [3] the test system is OVCAR-5 ovarian.
For assay [4], the system named is OVCAR-4 ovarian.
Assay [5] concerns SK-OV-3 ovarian.
In assay [6] the test system is IGROV1 ovarian.
For assay [7], the system named is OVCAR-3 ovarian.
Assay [8] deals with HS 578T breast.
The subject of assay [9] is NCI/ADR-RES ovarian.
The test system of assay [10] is RPMI-8226 leukemia.

About 83,000 compounds went through this panel and 20% of them were active in at least one assay; those are over-represented in the sample as a whole.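 Cell lines were cultured in 96-well plates, exposed to a single compound concentration, and assessed for percent growth 48 hours later.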 Unmarked numbers belong to inactive results. Activity calls are given as the source filed them. The calls were made as follows: active = growth percent below 10; inactive = the rest.

`O=C(/C=C/c1ccc(Cl)cc1)c1ccc(NC(=O)N2CCN(c3cc4c(cc3F)c(=O)c(C(=O)O)cn4C3CC3)CC2)cc1`: the growth in assay [1] is 22%; in assay [2], 65.3%; in assay [3], 103%; in assay [4], 99.2%; in [5], 99.1%; in [6], 89.2%. For the same compound, the values for the growth in assay [7], in assay [8] and in assay [9] were 93.8%, 86.7% and 99.8%, respectively.

Consider `COc1ccc2[nH]c(O)c(/C=c3/cc4c(c(-c5ccc(F)cc5)n3)=Nc3ccccc3-4)c2c1`, for which the growth in assay [1] was 6.4% (active); in assay [2], 75.5%; in assay [3], 119%; in [4], 81.6%; in assay [5] it was 115%; in assay [6] it was 96.8%. The growth in assay [7] is 94.7%; in assay [8], 78.8%; in assay [9] it was 52.1%.

As for `Cc1cccc(NC(=O)Nc2ccc(-n3cnc4cc(-c5ccc(O)cc5)ccc43)cc2)c1`, the growth was 19.7% in assay [1]; 17.6% in assay [2]; 76.8% in [3]; 27.4% in assay [4]; 60.3% in [5]; 33.2% in assay [6]. Besides, the figures for the growth in assay [7], in [8] and in assay [9] were 20.4%, 82% and 39.5%, respectively.

For `COc1cc2nc(-c3ccc(Cl)cc3)cc(OCCCN3CCOCC3)c2cc1OC`, the growth in [1] was 12.9%; in [2], 42.7%; in [3], 42.8%; in assay [4] it was 70.4%; in assay [5], 68.4%; in assay [6] it was 35.6%. The growth in assay [7] was 77.8%; in assay [8] it was 76.4%; in [9], 44.6%.

With `CCOC(=O)c1ccc2c(c1)ncn2-c1ccc(NC(=O)Nc2cccc(C)c2)cc1`, the growth was 19.9% in assay [1]; 83.8% in [2]; 85.5% in assay [3]; 75.7% in [4]; 97.5% in assay [5]; 98.9% in [6]. Besides, the growth was 96.9% in assay [7], 84.1% in assay [8] and 72.2% in assay [9].

Turning to `CCCCOc1ccc(/C(C)=N/Nc2cc(C)nc3ccc(Br)cc23)cc1`, the growth is -8.75% (active) in assay [1]; 57.9% in [10]; 88.4% in assay [2]; 113% in assay [3]; 89.4% in assay [5]; 85.7% in [6]. Besides, the growth in assay [8] was 96.6%; in assay [9] it was 99.2%.

Consider `COc1ccccc1NS(=O)(=O)c1cccc(C(=O)Nc2ccc(Br)cc2)c1`, for which the growth is 50.4% in assay [1]; 57.6% in [2]; 68.9% in [3]; 35.3% in [4]; 44.1% in assay [5]; 46.6% in [6]. For the same compound, the growth in [7] is 45.8%; in [8], 73.8%; in [9], 27.6%.

On to `COc1ccc(/C=C2\COc3ccc(-c4ccccc4)cc3C2=O)c(OC)c1`, for which the growth in [1] was 69.1%; in [2], 96.4%; in assay [3] it was 101%; in assay [5] it was 107%; in assay [6], 120%; in assay [7], 98.3%. Further, the growth in assay [8] was 125%; in assay [9], 72.6%.

On to `Cc1ccc(CNc2c3ccccc3nc3cc(NC(=O)CCN4CCCC4)ccc23)cc1`, for which the growth in [1] is -49.4% (active); in assay [2] it was 7.44% (active); in assay [3], 20.7%; in [4] it was -38.4% (active); in assay [5] it was 42.5%; in assay [6], 5.63% (active). For the same compound, the growth in assay [7] is -73.3% (active); in assay [8] it was 14.6%; in assay [9], 63.1%.

Turning to `O=S(=O)(NCCNc1nccc(-c2c(-c3cccc(O)c3)nc3occn23)n1)c1ccccc1`, the growth in [1] was 75.7%; in [2], 79.8%; in assay [3] it was 117%; in [4] it was 123%; in assay [5], 97.2%; in assay [6], 47.8%. Also, the growth in assay [7] is 97.9%; in [8] it was 91.8%; in assay [9] it was 112%.

Regarding `Cc1cccc(C)c1N=c1oc2ccc(Cl)cc2nc1-c1ccccc1O`, the growth in assay [1] is 51.9%; in assay [2], 91.4%; in [3] it was 81.3%; in assay [4], 78.4%; in [5], 92.8%; in [6], 88.3%. Moreover, the growth was 102% in assay [7], 84.3% in assay [8] and 86.4% in assay [9].

Turning to `COc1ccc(/C=C/c2nc(Nc3ccc(S(=O)(=O)NC(C)=O)cc3)c3ccccc3n2)cc1`, the growth in [1] is 53.9%; in assay [2], 76.2%; in assay [3], 72.5%; in [4], 79.4%; in assay [5], 90.2%; in [6], 91.6%. For the same compound, the growth in [7] was 95.5%; in [8], 82.8%; in assay [9] it was 85.9%.

`COCCCN1CC(O)=C(c2nc(-c3ccc(C)cc3)cs2)C1=N`: the growth is 109% in [1]; 95.2% in assay [2]; 97.6% in assay [3]; 150% in assay [4]; 120% in assay [5]; 54.4% in assay [6]. In addition, the growth in assay [7] is 112%; in assay [8], 102%; in assay [9] it was 106%.

For the compound `COc1cc(-c2n/c(=C\c3c(O)[nH]c4ccc(Cl)cc34)cc3c2=Nc2ccccc2-3)ccc1F`, the growth in assay [1] was 7.25% (active); in assay [2], -50.7% (active); in [3], 74%; in [4], -56.9% (active); in assay [5], -14.7% (active); in assay [6], -18% (active). The growth in assay [7] is -14.6% (active); in [8] it was 14.8%; in assay [9] it was 47%.

With `COC(=O)/C=C1\S/C(=N\NC(=O)c2cc3ccc2/C=C\c2ccc(cc2)/C=C\3)N(c2ccccc2)C1=O`, the growth is -15.6% (active) in assay [1]; 40.7% in [2]; 48.2% in assay [3]; 29.4% in assay [4]; 135% in [5]; 5.97% (active) in assay [6]. Further, the figures for the growth in [7], in assay [8] and in [9] were -6.25% (active), 77.9% and 31.4%, respectively.

Turning to `CCOc1ccc(/C=N/Nc2cc(C)nc3ccc(Br)cc23)cc1`, the growth in [1] is 2.09% (active); in [2], 90.6%; in assay [3], 89.2%; in assay [4], 91.8%; in [5] it was 90.8%; in assay [6], 96.2%. Further, the growth was 105% in assay [7], 101% in [8] and 81.8% in assay [9].

`Cc1nn(-c2ccccc2)c(Oc2c(Cl)cccc2Cl)c1/C=N/N=c1\sc2ccccc2n1C`: the growth in assay [1] is 16.6%; in [2], 45.8%; in [3] it was 58.5%; in assay [4], 81.8%; in assay [5], 70.6%; in assay [6], 53.6%. In addition, the growth in assay [7] is 49.9%; in assay [8], 73.2%; in assay [9], 56.1%.

For the compound `O=C(CCN1CCCC1)Nc1ccc2c(NCCCCc3ccccc3)c3ccccc3nc2c1`, the growth is -29% (active) in [1]; 1.13% (active) in assay [2]; 7.16% (active) in assay [3]; -74.6% (active) in assay [4]; 53.9% in [5]; -18.1% (active) in assay [6]. The values for the growth in assay [7], in [8] and in assay [9] were -82.6% (active), -9.34% (active) and 80.8%, respectively.

Turning to `Oc1c(Cl)cc(Cl)c(Cl)c1CNCCNCc1c(O)c(Cl)cc(Cl)c1Cl`, the growth in [1] is 1.15% (active); in assay [2], 11.3%; in assay [3], 54%; in assay [4], 22.6%; in assay [5], 22%; in [6], 16.4%. Further, the growth was 19.1% in assay [7], 57.7% in [8] and 4.33% (active) in [9].

Regarding `CCN1Cc2nc3sc(C)c(C)c3c(=O)n2C=C1C`, the growth in assay [1] was -9.23% (active); in assay [2], 38.1%; in [3] it was 85.9%; in [4] it was 42.3%; in assay [5], 115%; in assay [6], 30.1%. In addition, the growth in assay [8] is 43.2%; in assay [9] it was 30.9%.

Consider `COc1ccc2nc(-c3ccc(-c4noc(-c5cc(OC)c(OC)c(OC)c5)n4)cc3)[nH]c2c1`, for which the growth in assay [1] was 18.9%; in assay [2], 33.6%; in assay [3], 113%; in [4] it was -53.4% (active); in assay [5], 116%; in assay [6], 110%. For the same compound, the growth is 44.8% in assay [7], 72.6% in assay [8] and 45.3% in [9].

On to `O=C(NNc1nc2c(F)cccc2n2cccc12)c1cnccn1`, for which the growth was 7.37% (active) in assay [1]; 21.1% in assay [2]; 39% in assay [3]; 28.1% in [4]; 28.4% in assay [5]; 21.1% in assay [6]. Moreover, the growth in [7] is 23.2%; in assay [8] it was 77.3%; in assay [9], 3.12% (active).

As for `Cc1ccc(NC(=O)c2cc(-c3nc4ccccc4s3)c(=O)n(NS(=O)(=O)c3ccc(Cl)cc3)c2N)cc1`, the growth is 95% in [1]; 103% in assay [2]; 110% in [3]; 103% in [4]; 108% in [5]; 99.7% in assay [6]. The growth was 103% in assay [7], 104% in assay [8] and 105% in assay [9].

In the case of `O=C(O)c1ccc2c(c1)C(=O)N(Cc1ccccc1)C2=O`, the growth in [1] is 101%; in assay [10], 95.5%; in assay [3], 105%; in [4], 114%; in assay [5], 106%; in [6], 106%. Also, the growth in assay [7] was 103%; in assay [8], 99.7%; in assay [9] it was 98%.

For the compound `NS(=O)(=O)c1ccc(CCn2c(SCC(=O)c3ccc(Cl)cc3)nc3ccccc3c2=O)cc1`, the growth in assay [1] is 100%; in assay [2] it was 107%; in [3], 108%; in assay [4] it was 103%; in [5] it was 107%; in assay [6] it was 107%. In addition, the growth in assay [7] is 109%; in [8], 101%; in [9], 98.6%.

With `COc1cc(-c2csc(NC(=O)c3cc(F)cc(C(F)(F)F)c3)n2)cc(OC)c1OC`, the growth is 16.1% in [1]; 37.7% in assay [2]; 82.7% in [3]; 58.7% in assay [4]; 54.3% in assay [5]; 43.8% in assay [6]. For the same compound, the growth in [7] is 12.2%; in assay [8], 20%; in [9], 49.8%.

`COc1cc2oc(-c3cccc(C(=O)Nc4ccc(Br)cc4)c3)cc(=O)c2c(OC)c1OC`: the growth is 18.4% in [1]; 40.5% in assay [2]; 61% in [3]; 57.6% in [4]; 69.4% in [5]; 52.3% in assay [6]. Further, the growth is 76% in [7], 65.2% in assay [8] and 45.7% in assay [9].

In the case of `C=CCN1C(=O)/C(=C/C(=O)OC)S/C1=N\NC(=O)c1cc2ccc1/C=C\c1ccc(cc1)/C=C\2`, the growth in [1] was 1.79% (active); in [2], 88.2%; in assay [3] it was 96.1%; in [4] it was 97.1%; in [5], 140%; in assay [6], 89.2%. Besides, the figures for the growth in assay [8] and in assay [9] were 93.6% and 89.5%, respectively.

Take `COc1cc(/C=C\c2cc(/C=C\c3ccc(O)c(OC)c3)n(C(=O)COc3ccccc3)n2)ccc1O`: the growth in assay [10] was -3.54% (active); in assay [2] it was 3.26% (active); in assay [3], 22.1%; in assay [4], 25.6%; in [5], -28.6% (active); in assay [6], 8.43% (active). For the same compound, the growth is -4.46% (active) in assay [7], 22.5% in [8] and 20.4% in assay [9].
